Inconclusive results are not listed. Active and inactive are the calls of the source. The calls were made as follows, unless noted: active = hit-call score of the fitted dose curve at least 0.9, where 1 is the maximum; inactive = score below 0.9.
Columns and labels:
[1] = CCTE_Shafer_MEA_acute_interburst_interval_mean: CCTE's Neural Acute Assay for Mean Interburst Interval, Shafer Lab (AID 2284016);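 also: percent change of mean interburst interval versus each well's own pre-dose baseline; curves fitted for decrease in interburst interval relative to DMSO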
Procedure, shortened: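 Rat cortical cultures, DIV 13/15; 20 min equilibration, 40 min baseline, compound 0.03-40 uM, 40 min re-recording, 37 C. Spikes detected at 8x rms noise (300-5000 Hz band-pass). Endpoint: % change in interburst interval, fitted in loss direction vs DMSO.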

[2] = CCTE_Shafer_MEA_acute_burst_percentage_mean: CCTE's Neural Acute Assay for Percentage of Spikes in a Burst, Shafer Lab (AID 2284017);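 also: curve fitted for loss of signal so potency reflects decreased burst percentage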
Procedure, shortened: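 Rat cortical cultures, DIV 13/15, 37 C. Spikes detected at 8x rms noise (300-5000 Hz band-pass). Burst spikes/total spikes averaged across electrodes per well; % change post- vs pre-treatment (40 min each), loss-of-signal fit vs DMSO.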

[3] = CCTE_Shafer_MEA_acute_burst_percentage_std: CCTE's Neural Acute Assay for Standard Deviation of Burst Percentage, Shafer Lab (AID 2284018);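 also: fitted in the negative direction so actives lower burst percentage SD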
Procedure, shortened: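 Rat primary cortical neurons on 48-well MEAs, DIV 13 or 15, 37 C. 40-min baseline then 40-min recording with compound (0.03-40 uM); well-level SD of per-electrode burst spike percentage, expressed as percent change from baseline.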

[4] = CCTE_Shafer_MEA_acute_per_network_burst_spike_number_mean: CCTE's Neural Acute Assay for Average Number of Spikes in a Network Burst, Shafer Lab (AID 2284019)
Procedure, shortened: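 Rat primary cortical neurons on 48-well MEA at DIV 13 or 15, 37 C; compounds 0.03-40 uM, at least three wells each. 40-min baseline then 40-min exposure recording; percent change in mean spikes per network burst.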

[5] = CCTE_Shafer_MEA_acute_per_network_burst_spike_number_std: CCTE's Neural Acute Assay for Standard Deviation of Number of Spikes in a Network Burst, Shafer Lab (AID 2284020);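 also: fitted for decrease in spike-number SD versus DMSO so actives lower it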
Procedure, shortened: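 Rat primary cortical neurons on 48-well MEA (16 electrodes/well), treated DIV 13 or 15 at 0.03-40 uM, ≥3 wells per compound. 40 min recordings at 37 C before and after dosing; value is percent change in network-burst spike-number SD, negative direction vs DMSO.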

[6] = CCTE_Shafer_MEA_acute_per_network_burst_electrodes_number_mean: CCTE's Neural Acute Assay for Mean Number of Electrodes in a Network Burst, Shafer Lab (AID 2284021);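 also: curves fitted for decreases only so hits reduce electrodes per burst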
Procedure, shortened: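 Primary rat cortical networks, mwMEA, 37 C. 20 min stabilization, 40 min baseline, compound 0.03-40 uM, 40 min re-record. Wells need >=10 active electrodes; percent change per well, negative fitting direction.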

[7] = CCTE_Shafer_MEA_acute_network_burst_percentage: CCTE's Neural Acute Assay for Percentage of Network Bursts, Shafer Lab (AID 2284022);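 also: curves fitted for loss so actives lower network burst percentage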
Procedure, shortened: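 Readout is the fraction of spikes falling in network bursts, expressed as per-well percent change from a 40-min pre-exposure baseline. Primary rat cortical neurons on MEA were exposed to 0.03-40 uM compound on DIV 13 or 15 and recorded for 40 min at 37 C.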

[8] = CCTE_Shafer_MEA_acute_cross_correlation_area: CCTE's Neural Acute Assay for Area of Cross Correlation, Shafer Lab (AID 2284024);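 also: area under pooled inter-electrode spike cross-correlation near zero lag as percent change from own baseline; curves fitted for loss of cross-correlation area so actives lower synchrony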
Procedure, shortened: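 Plates equilibrated 20 min at 37 C, then 40 min baseline was recorded, compound was added (0.03-40 uM), and a further 40 min was recorded. Wells needed ≥10 active electrodes (≥5 spikes/min) on exposure day.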

[9] = CCTE_Shafer_MEA_acute_cross_correlation_HWHM: CCTE's Neural Acute Assay for Cross Correlation at Half Width at Half Maximum, Shafer Lab (AID 2284026);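 also: percent change per well from pre-dose baseline in spike cross-correlogram half width; hits are a decrease in cross-correlogram half width relative to DMSO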
Procedure, shortened: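 Rat cortical neuron cultures on microelectrode arrays were equilibrated 20 min at 37 C, recorded 40 min at baseline, then 40 min after compound addition (0.03-40 uM, ≥3 wells). Spikes were detected at 8x rms noise after 300-5000 Hz band-pass filtering.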

[10] = CCTE_Shafer_MEA_acute_synchrony_index: CCTE's Neural Acute Assay for Synchrony, Shafer Lab (AID 2284027);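 also: network synchrony index of spontaneous spiking in primary rat cortical neurons on MEAs; fitted for loss of signal so actives lower synchrony relative to DMSO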
Procedure, shortened: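 Primary rat cortical neurons on 48-well MEAs, dosed at 0.03–40 uM on DIV 13 or 15. Spikes are recorded for 40 min at 37C before and after exposure, and synchrony index (0–1) is expressed as percent change from baseline per well.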

[11] = CCTE_Shafer_MEA_acute_AB: CCTE's Alamar Blue Assay for Cytotoxicity in the Neural Acute Assay, Shafer Lab (AID 2284069; active = hit-call score of the fitted dose curve at least 0.9, where 1 is the maximum;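 also: active compounds lower the viability signal compared with DMSO wells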)
Procedure, shortened: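 Metabolic activity in chemically exposed rat cortical neurons (MEA cultures, day 13/15 post-plating) measured via CellTiter Blue resazurin reduction, 544/590 nm fluorescence; fitted relative to DMSO, with signal loss indicating reduced viability.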

[12] = CCTE_Shafer_MEA_acute_LDH: CCTE's Lactate Dehydrogenase Assay for Cytotoxicity in the Neural Acute Assay, Shafer Lab (AID 2284086; active = hit-call score of the fitted dose curve at least 0.9, where 1 is the maximum;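 also: active means LDH release rises above DMSO vehicle level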)
Procedure, shortened: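 Medium from rat cortical neuron MEA cultures sampled right after the 40 min compound-exposure recording; released LDH measured by absorbance at 490 nm. Analyzed as signal gain relative to DMSO.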

[13] = read-out: Monokine induced gamma interferon (MIG), CXCL9 (gene 4283); test: BSK_KF3CT_MIG: BioMAP Diversity Plus: KF3CT Assay for Monokine induced gamma interferon (MIG) Biomarker Activity (AID 2284248); conditions: primary human keratinocytes with fibroblasts
Procedure, shortened: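 KF3CT system: keratinocyte/fibroblast co-culture, 24 h post-dose, MIG by ELISA; activity vs DMSO, positive fitting direction.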

[14] = read-out: Collagen I, COL1A1 (gene 1277); test: BSK_hDFCGF_CollagenI: BioMAP Diversity Plus: hDFCGF Assay for Collagen I Biomarker Activity (AID 2284250); conditions: primary human foreskin fibroblasts
Procedure, shortened: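 Primary human foreskin fibroblasts exposed to chemical for 24 h; Collagen I levels measured by ELISA. Cytotoxicity checked by SRB total-protein staining in parallel cultures.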

[15] = read-out: Interferon-inducible T-cell alpha chemoattractant (ITAC), CXCL11 (gene 6373); test: BSK_hDFCGF_ITAC: BioMAP Diversity Plus: hDFCGF Assay for Interferon-inducible T-cell alpha chemoattractant (ITAC) Biomarker Activity (AID 2284251); conditions: primary human foreskin fibroblasts
Procedure, shortened: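 Primary human foreskin fibroblasts (hDFCGF system) treated for 24 h; I-TAC quantified by ELISA. Gain-direction fitting versus DMSO; parallel SRB staining of total protein flagged overt cytotoxicity.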

[16] = read-out: Plasminogen activator inhibitor-1 (PAI1), SERPINE1 (gene 5054); test: BSK_KF3CT_PAI1: BioMAP Diversity Plus: KF3CT Assay for Plasminogen activator inhibitor-1 (PAI1) Biomarker Activity (AID 2284252); conditions: primary human keratinocytes with fibroblasts
Procedure, shortened: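 Human keratinocyte/foreskin fibroblast co-culture dosed for 24 h; PAI-1 measured by ELISA, fitted in positive direction against DMSO baseline. Parallel SRB total-protein staining (0.1% SRB, 560 nm) assesses overt cytotoxicity.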

[17] = read-out: Interleukin-8 (IL8), CXCL8 (gene 3576); test: BSK_KF3CT_IL8: BioMAP Diversity Plus: KF3CT Assay for Interleukin-8 (IL8) Biomarker Activity (AID 2284254); conditions: primary human keratinocytes with fibroblasts
Procedure, shortened: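 Chemicals were added to co-cultured human keratinocytes and foreskin fibroblasts, incubated 24 h, then IL-8 was quantified by ELISA. Cytotoxicity was tracked by sulforhodamine B total-protein staining in parallel cultures.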

[18] = read-out: Intercellular Adhesion Molecule 1 (ICAM1), ICAM1 (gene 3383); test: BSK_BE3C_ICAM1: BioMAP Diversity Plus: BE3C Assay for Intercellular Adhesion Molecule 1 (ICAM1) Biomarker Activity (AID 2284278); conditions: primary human bronchial epithelial cells;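 also: cell-surface ICAM-1 protein level quantified by ELISA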
Procedure, shortened: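 Primary human bronchial epithelial cells in BE3C system, 24 h after chemical dosing; cell-surface ICAM-1 measured by ELISA relative to DMSO. Parallel SRB staining (0.1% SRB after 10% TCA fixation, read at 560 nm) assessed cytotoxicity.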

[19] = read-out: Interferon-inducible T-cell alpha chemoattractant (ITAC), CXCL11 (gene 6373); test: BSK_BE3C_ITAC: BioMAP Diversity Plus: BE3C Assay for Interferon-inducible T-cell alpha chemoattractant (ITAC) Biomarker Activity (AID 2284279); conditions: primary human bronchial epithelial cells
Procedure, shortened: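 BE3C cells (human primary bronchial epithelium), 24 h compound exposure, I-TAC by ELISA, DMSO = negative control/baseline, positive fitting direction.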

[20] = read-out: Interleukin-8 (IL8), CXCL8 (gene 3576); test: BSK_BE3C_IL8: BioMAP Diversity Plus: BE3C Assay for Interleukin-8 (IL8) Biomarker Activity (AID 2284280); conditions: primary human bronchial epithelial cells
Procedure, shortened: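 Primary human bronchial epithelial cells (BE3C system) exposed 24 h; IL-8 measured by ELISA and fitted in positive direction versus DMSO. Overt cytotoxicity assessed by SRB total-protein staining in parallel cultures.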

[21] = read-out: Epidermal growth factor receptor (EGFR), EGFR (gene 1956); test: BSK_BE3C_EGFR: BioMAP Diversity Plus: BE3C Assay for Epidermal growth factor receptor (EGFR) Biomarker Activity (AID 2284281); conditions: primary human bronchial epithelial cells
Procedure, shortened: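 Human primary bronchial epithelial cells (BE3C system) dosed with chemicals; EGFR measured by ELISA at 24 h, fitted in the positive direction relative to DMSO. Cytotoxicity tracked in parallel cultures by SRB total-protein staining.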

KRT18 (gene 3875) = test: BSK_BE3C_Keratin818: BioMAP Diversity Plus: BE3C Assay for Keratin 818 Biomarker Activity (AID 2284282); conditions: primary human bronchial epithelial cells
Procedure, shortened: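 Primary human bronchial epithelial cells treated 24 h; Keratin 8/18 quantified by ELISA, fit relative to DMSO. Cytotoxicity tracked in parallel cultures by sulforhodamine B total-protein staining.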

[22] = read-out: Matrix Metallopeptidase 9 (MMP9), MMP9 (gene 4318); test: BSK_BE3C_MMP9: BioMAP Diversity Plus: BE3C Assay for Matrix Metallopeptidase 9 (MMP9) Biomarker Activity (AID 2284283); conditions: primary human bronchial epithelial cells
Procedure, shortened: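 BE3C, human bronchial epithelial primary cells; 24 h post-dose; MMP-9 by ELISA; positive fit vs DMSO; SRB (0.1%, TCA-fixed, 560 nm) parallel cytotox.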

[23] = read-out: Plasminogen activator inhibitor-1 (PAI1), SERPINE1 (gene 5054); test: BSK_CASM3C_PAI1: BioMAP Diversity Plus: CASM3C Assay for Plasminogen activator inhibitor-1 (PAI1) Biomarker Activity (AID 2284284); conditions: primary human coronary artery smooth muscle cells;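 also: PAI-1 protein level measured by ELISA 24 h after dosing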
[24] = read-out: Monocyte Chemoattractant Protein-1 (MCP1), CCL2 (gene 6347); test: BSK_hDFCGF_MCP1: BioMAP Diversity Plus: hDFCGF Assay for Monocyte Chemoattractant Protein-1 (MCP1) Biomarker Activity (AID 2284285); conditions: primary human foreskin fibroblasts
Procedure, shortened: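 Human foreskin fibroblasts (hDFCGF system) were exposed to compound and secreted MCP-1 was measured by ELISA after 24 hours. Activity was fitted relative to DMSO. Cytotoxicity was checked by SRB total-protein staining in parallel cultures.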

[25] = read-out: Intercellular Adhesion Molecule 1 (ICAM1), ICAM1 (gene 3383); test: BSK_hDFCGF_ICAM1: BioMAP Diversity Plus: hDFCGF Assay for Intercellular Adhesion Molecule 1 (ICAM1) Biomarker Activity (AID 2284287); conditions: primary human foreskin fibroblasts
Procedure, shortened: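 Primary human foreskin fibroblasts (hDFCGF system) dosed with chemical; ICAM-1 quantified by ELISA at 24 h relative to DMSO. Parallel SRB total-protein staining to assess overt cytotoxicity.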

[26] = read-out: TIMP metallopeptidase inhibitor 2 (TIMP2), TIMP2 (gene 7077); test: BSK_hDFCGF_TIMP2: BioMAP Diversity Plus: hDFCGF Assay for TIMP metallopeptidase inhibitor 2 (TIMP2) Biomarker Activity (AID 2284289); conditions: primary human foreskin fibroblasts
Procedure, shortened: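 Primary human foreskin fibroblasts in the hDFCGF system, dosed for 24 h; TIMP-2 level measured by ELISA, fitted in the positive direction against DMSO; cytotoxicity checked in parallel by sulforhodamine B total protein staining.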

[27] = read-out: Thrombomodulin, THBD (gene 7056); test: BSK_LPS_Thrombomodulin: BioMAP Diversity Plus: LPS Assay for Thrombomodulin Biomarker Activity (AID 2284296); conditions: primary human HUVEC with PBMC
Procedure, shortened: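 Human umbilical vein endothelial cells co-cultured with PBMC and stimulated with LPS; cell-surface thrombomodulin measured by ELISA 24 hours after compound. Gain or loss versus DMSO; cytotoxicity checked by SRB staining in parallel cultures.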

CD69, CD69 (gene 969) = test: BSK_LPS_CD69: BioMAP Diversity Plus: LPS Assay for CD69 Biomarker Activity (AID 2284303); conditions: primary human HUVEC with PBMC
Procedure, shortened: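 Human umbilical vein endothelial cells co-cultured with PBMC under LPS stimulation, chemical exposure 24 h; cell-surface CD69 measured by ELISA and fitted in the positive direction versus DMSO.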

Measured: AC50

CCCC[N+](CCCC)(CCCC)CCCC
inactive: [4] | [6] | [11] | [12] | [13] | [14] | [15] | [16] | [17] | [18] | [19] | [20] | [21] | KRT18 (gene 3875) | [22] | [23] | [24] | [25] | [26] | [27] | CD69, CD69 (gene 969)
active: [1] 9.27 µM | [2] 9.71 µM | [3] 23.2 µM | [5] 5.6 µM | [7] 6.81 µM | [8] 0.00953 µM | [9] 2.98 µM | [10] 9.18 µM
